Hits are enriched below; roughly 4.6% of the tested compounds scored in any of these assays.
Lassa entry inh – qHTS for Inhibitors of binding or entry into cells for Lassa Virus; 300,000 tested, 1.2% active; Potency, µM (series often up to 37.9 µM), for inactives: at the top dose activity change, negative = inhibition, usual class: inhibitors; Lassa virus pseudotype entry inhibition, cell reporter; calls by dose curve; tested in HEK293 cells; note: nearly all actives have a fitted effect of over 50% in size
Vaccinia Venus – qHTS for Stage-Specific Inhibitors of Vaccinia Orthopoxvirus: Venus Reporter Primary qHTS | 330,000 tested, 0.46% active | Vaccinia virus Venus reporter expression, fluorescence | Potency, µM (titrated, usually from 36.5 µM), without a hit: at the top dose activity change, negative = inhibition, usual class: inhibitors | AID 720580, 2013; calls by dose curve; tested in A549 cells; note: nearly all actives have a fitted effect of over 30% in size
HCV inh – qHTS Assay for Inhibitors of Hepatitis C Virus (HCV) | Huh7.5.1 HCVcc-Cre infection, luciferase reporter, 44 h | Potency, µM (doses to about 41.8 µM), for the others: at the top dose activity change, negative = inhibition, most hits filed as inhibitors | 340,000 tested, 3.4% active; active = well fitted inhibition curve with a large enough effect; inconclusive = small, poorly fitted or top-dose-only effect, or another doubt; inactive = no such curve, though single readings can be large or run the other way
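Reporter virus HCVcc-Cre (~0.5 moi) infects cells exposed to compound; seeding density 1,000 cells/well with 4 h settling beforehand. Luminescence, 15 sec read, taken 44 h post-infection following a 15 min RT substrate incubation.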
Marburg entry inh – qHTS for inhibitors of binding or entry into cells for Marburg Virus; AID 540276, 2011; Potency, µM (doses to about 37.8 µM), inactives show top-dose activity change, negative = inhibition, hits mostly inhibitors; 300,000 tested, 1.8% active; Marburg virus pseudotyped entry inhibition, cell reporter; calls by dose curve; tested in HEK293 cells
Vaccinia mCherry – qHTS for Stage-Specific Inhibitors of Vaccinia Orthopoxvirus: mCherry Reporter Primary qHTS. Vaccinia virus mCherry reporter infection, fluorescence. 310,000 tested, 0.63% active. Potency, µM (series often up to 36.5 µM), for the others: top-dose activity change, negative = inhibition, actives largely listed as inhibitors; calls by dose curve; tested in A549 cells; note: nearly all actives have a fitted effect of over 35% in size
* = called active by the depositor; i = inactive; ? = inconclusive; / = not tested or not shown; ! = not active in a repeat; [ ] = dose if it differs, or a comment. % is set by controls: 0 for no effect and ±100 for the full control effect; potency is the fitted concentration of half-maximal effect.

SMILES | Lassa entry inh | Vaccinia Venus | HCV inh | Marburg entry inh | Vaccinia mCherry
Cc1ccc(Cn2c(SCC(N)=O)nc3c2c(=O)n(C)c(=O)n3C)cc1 | 0% | -23% | 11µM* | 6% | i
COc1cccc([C@@H]2C(C#N)=C(N)Oc3cc(C)[nH]c(=O)c32)c1OC | / | / | / | -1% | /
Clc1ccsc1-c1csc(-c2cccnc2)n1 | -8% | ? | 14µM* | ? | /
Nc1nsc2ccccc12 | ? | ? | 11µM* | ? | ?
Cc1nn2c3c(cnc2c1-c1ccc(F)cc1)C(=O)CC(c1ccccc1)C3 (stereo unspecified) | 0%[46.1 µM] | -8% | / | -5%[46.1 µM] | -13%
CCN(CC)c1ccc(C(=O)NCc2nc3cccnc3n2Cc2ccc(C)cc2)cc1 | -13%[46.1 µM] | -7% | / | / | -13%
Cc1cnc(C)c(-c2cccc3c2OC(CNC(=O)c2cc(C)on2)C3)n1 (stereo unspecified) | / | 2% | / | / | -16%
CC(=O)OC[C@H]1O[C@H](CC=NO[C@H](C)c2cn([C@@H]3COC[C@@H]3O)nn2)C=C[C@@H]1OC(C)=O | / | / | / | -12%[14.2 µM] | /
COCCCNC(=O)/C(C#N)=C/c1cccc(NC(=O)c2ccccc2Cl)c1 | ? | -5% | -2% | ? | -1%
COc1ccc(-c2nsc(SCC(=O)NCC3CCCO3)n2)cc1 (stereo unspecified) | -16%[46.1 µM] | -13% | -24% | 1%[46.1 µM] | i
COc1cc(N2CCCC2)c(OC)cc1C=O | 2% | / | 11µM* | -8% | /
COCCCNC(=O)C1CCN(c2cc(C)nc3c(-c4ccc(OC)c(OC)c4)c(C)nn23)CC1 | 1%[46.1 µM] | 1% | / | 11%[46.1 µM] | 1%
COc1ccc(-n2nc(C(=O)NCC(=O)NC3CCCCCC3)c3ccccc3c2=O)c(OC)c1 | -19%[46.1 µM] | -15% | -3% | 14%[46.1 µM] | ?
CCCCCNC(=O)c1cccc(S(=O)(=O)N2CC3(C)CC2CC(C)(C)C3)c1 (stereo unspecified) | 13µM* | ? | ? | ? | ?
CN(C1CCCCC1)S(=O)(=O)c1ccc(NC(=O)c2ccco2)cc1 | 11µM* | -14% | 2% | -6% | /
CCCN(CCC)c1nc(-c2ccccn2)nc2ccccc12 | ? | ? | ? | ? | 4.5µM*
CCOC(=O)CN1C(=O)NC(CCc2ccccc2)C(C(=O)OC)=C1C (stereo unspecified) | ? | / | / | -23%[14.2 µM] | /
COc1ccc(NC(=O)c2c(NC(=O)C(F)(F)F)sc3c2CCCCC3)cc1 | 3.2µM* | -2% | / | / | -13%
CC1(C)CC(=O)C2=C(C1)NC(Nc1nc3ccccc3o1)=NC2c1cccc(F)c1 (stereo unspecified) | / | 2% | / | / | 20%
COc1ccccc1CCc1nc2ccccc2n1C1CCN(C(=O)c2cn3ccsc3n2)CC1 | / | -3% | / | / | -11%
CCCCCCCC[n+]1c(C)n(-c2ccccc2)c2ccc(NC(C)=O)cc21 | 7.1µM* | -7% | 14µM* | ? | -6%
CN(C)S(=O)(=O)c1ccc(N2CCCC2)c(C(=O)NCC2CCCCC2)c1 | / | -17% | 8.9µM* | / | i
CCOC(=O)c1cccc(NC(=O)C(C)n2c(C)c3cnn(-c4ccccc4)c(=O)c3c2C)c1 (stereo unspecified) | ? | -9% | / | 3%[46.1 µM] | -13%
O=C1CC(c2ccc(Cl)cc2)Oc2ccc(Cl)cc21 (stereo unspecified) | -16%[46.1 µM] | -17% | 4% | 3%[46.1 µM] | -25%
COc1ccc(-n2nc(C(=O)Nc3cc(OC)c(OC)c(OC)c3)c(=O)n(C)c2=O)cc1 | 13%[46.1 µM] | -10% | / | / | -11%
SMILES | Lassa entry inh | Vaccinia Venus | HCV inh | Marburg entry inh | Vaccinia mCherry
Cc1cc([N+](=O)[O-])nn1Cc1ccc(C(=O)N/N=C/c2ccc(F)cc2)cc1 | -1% | -25% | -23% | ? | -30%
Cc1ccccc1-c1nc(-c2ccccn2)no1 | 1.3µM* | 9% | 5% | ? | 0%
O=C1c2ccccc2C(=O)c2c(NCCc3ccc(O)cc3)ccc(NCCc3ccc(O)cc3)c21 | 5.2µM* | / | / | 21µM* | /
CCOc1ccc(-n2nc3ccc(NC(=O)c4ccc(C)cc4C)cc3n2)cc1 | 20%[46.1 µM] | -8% | / | -1%[46.1 µM] | -10%
O=C(Nc1ccn(CCCNCCCN2CCCC2=O)c(=O)n1)OCc1ccccc1 | / | -4% | 4%[8.37 µM] | / | -11%
O=C(Nc1ccccc1-c1nc2ccccc2[nH]1)c1ccc(N2C(=O)CCC2=O)cc1 | 5% | -21% | 10µM* | ? | -8%
CCOC(=O)c1cccc(NS(=O)(=O)c2ccc(-c3cnc(C4CC4)o3)cc2)c1 | -24%[46.1 µM] | -16% | / | / | -27%
CC(=O)Nc1ccc(NC(=O)c2ccc(CN3CCc4ccccc4C3)cc2)cc1 | 11% | -7% | -5% | ? | i
CCOc1cccc(C(=O)Nc2c(C(=O)c3ccc(OC)cc3)oc3ccccc23)c1 | 11%[46.1 µM] | -11% | / | 5%[46.1 µM] | -7%
O=C1C(Br)=C(c2ccccc2)C(c2ccccc2)=C1c1ccccc1 | ? | -10% | 6.3µM* | ? | -7%
COc1ccc(/C=c2/sc3n(c2=O)C(c2ccccc2OC)C2=C(N=3)c3ccccc3CC2)cc1O (stereo unspecified) | -25% | / | ? | 23µM* | /
O=C(NNC(=O)C12CC3CC(CC(C3)C1)C2)c1ccccn1 | 7.9µM* | ? | ? | 10µM* | 10µM*
CC[n+]1c(/C=C2/C=C(C)CC(C)C2)sc2ccccc21 (stereo unspecified) | ? | / | 3.5µM* | ? | /
C[C@@H]1CC[C@]2(C(=O)O)CC[C@]3(C)C(=CCC4[C@]56CC[C@@](O)(OC5)C(C)(C)C6CC[C@]43C)C2[C@H]1C (stereo partly specified) | / | -22% | 2µM* | / | -25%
O=C1c2c(O)ccc(O)c2C(=O)c2c(NCCNCCO)ccc(NCCNCCO)c21 | 0.5µM* | 10µM* | 1.1µM* | 0.056µM* | ?
COc1cccc(CN2CCc3ccc(NC(=O)CCc4ccc(C)cc4)cc3C2)c1O | / | / | 11µM* | / | /
CCc1ccc(-c2cn3nc(C)c(C)nc3n2)cc1 | ? | / | -11% | 2.1µM* | /
COC(=O)[C@@H]1CCCN1Cc1ccc2c(c1)CN(Cc1cc(OC)c3c(c1)OCO3)CCO2 | / | -8% | / | / | -9%
CC(=O)c1sc(NC(=O)CCS(=O)(=O)c2ccccc2)nc1C | / | / | 13µM* | / | /
CNc1ccc(Br)cc(C(=O)/C=C/c2cccc(OC)c2OC)c1=O | -21% | / | ? | 11% | /
Oc1cccc(/C=N/n2c(C3CCCCC3)n[nH]c2=S)c1 | ? | -14% | 2.2µM* | 16% | -20%
